The other results are listed elsewhere or left out. Active and inactive are the calls of the source. Calls follow the shape of the full dose curve.
biological target: Dual specificity protein kinase CLK4 (Homo sapiens) (UniProt Q9HAZ1); assay: Kinase Inhibition Study on Inhibitors of CDC-like Kinase 4 (Reaction Biology data): SAR round 2; conditions: Reaction Biology kinase assay, 10 uM ATP
From the text: NIH Molecular Libraries Probe Production Centers Network [MLPCN] NIH Chemical Genomics Center [NCGC] MLPCN Grant: 1R03MH084827-01 Assay Submitter (PI): Tom Misteli NCGC Assay Overview: Alternative splicing of pre-mRNAs plays a major role in the regulation of eukaryotic gene expression. Alternative splicing is now thought to be one of the primary reasons for the complexity of higher organisms leading to an average of three protein isoforms per gene. Aberrant splicing can lead to a number of diseases and is known to play a role in rare genetic diseases such as progeria syndrome. Hutchinson-Gilford Progeria Syndrome (HGPS) is a pediatric premature aging disease caused by a spontaneous mutation in the lamin A/C (LMNA) gene due to a single point mutation in the lamin A gene effecting 1 in 4 million people. To identify both specific splicing modulators of the lamin A gene as well as general splicing modulators, a cell-based HTS assay was developed using a minigene reporter system (AIDs, 1459 & 1487). […] This AID summarizes the characterization of lead compounds in Clk4.
All kinase reactions were performed using 10 uM ATP in the assay. 100% activity was taken from kinase reactions with DMSO alone (the vehicle used for compound stock solutions).

Sequence of Dual specificity protein kinase CLK4 (Homo sapiens) (Q9HAZ1 whole entry, looked up, canonical isoform): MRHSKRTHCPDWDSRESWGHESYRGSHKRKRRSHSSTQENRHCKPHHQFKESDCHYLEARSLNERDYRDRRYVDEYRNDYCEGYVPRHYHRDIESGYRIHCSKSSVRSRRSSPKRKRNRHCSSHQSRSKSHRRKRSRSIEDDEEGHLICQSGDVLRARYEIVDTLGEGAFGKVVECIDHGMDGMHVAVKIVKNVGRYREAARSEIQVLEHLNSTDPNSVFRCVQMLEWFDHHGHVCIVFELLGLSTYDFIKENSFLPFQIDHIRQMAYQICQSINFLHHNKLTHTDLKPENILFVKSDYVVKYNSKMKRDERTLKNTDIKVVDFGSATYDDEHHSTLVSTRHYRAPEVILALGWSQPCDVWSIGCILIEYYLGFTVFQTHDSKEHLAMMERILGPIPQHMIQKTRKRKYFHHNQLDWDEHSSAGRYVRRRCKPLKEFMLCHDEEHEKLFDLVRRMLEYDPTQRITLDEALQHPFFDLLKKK

Potency, active:
CN(Cc1cncn1C)c1ncnc2ccc(-c3ccc4c(c3)OCO4)cc12 507 nM
CC(Nc1ncnc2ccc(-c3ccc4c(c3)OCO4)cc12)c1ccco1 (centres undefined) 7600 nM
c1nc(N2CCOCC2)c2cc(-c3ccc4c(c3)OCO4)ccc2n1 135 nM
c1coc(CCNc2ncnc3ccc(-c4ccc5c(c4)OCO5)cc23)c1 42 nM

Reference: PubChem BioAssay AID504421 (National Center for Advancing Translational Sciences (NCATS), 2011)
